Inconclusive results are not listed. Calls of active or inactive are those of the source. Calls follow the shape of the dose curve; as a rule, active = well fitted curve in the direction sought with a large enough effect in the repeat runs; inconclusive = weak or mixed curves; inactive = no such curve, though single readings can be large; an effect the other way counts as inactive or inconclusive.
% is scaled to controls: 0 for no effect and ±100 for the full control effect.

A short description of the first experiment: qHTS assay to identify small molecule agonists of the RXR signaling pathway - cell viability counter screen (AID 1159529). Also: nearly all actives have a fitted effect of over 50% in size. Also: potency is read from the fitted curve at half-maximal effect.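 As to activity change, negative = cytotoxicity: HEK 293T cells carrying an RXR-alpha UAS beta-lactamase reporter.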 Particulars: RXR-alpha-bla HEK293T viability, CellTiter-Glo, 16 h; series mostly up to 76.8 µM; activity change, negative = cytotoxicity: at the top concentration. In outline:
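In this parallel viability measure, GeneBLAzer RXR-alpha HEK 293T cells (2% charcoal-stripped FBS) were given a 5 hr preincubation, treated with compounds 16 hr at 37 C, and read by CellTiter-Glo luminescence.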
Background: qHTS replaces the single test concentration by a dilution series.
Regarding `CCC(C)c1cccc(C(C)CC)c1O` (centres undefined), the “activity change, negative = cytotoxicity” value was -15.2% (inactive). In the case of `Fc1ccc(C(OCCN2CCN(CCCc3ccccc3)CC2)c2ccc(F)cc2)cc1`, the Potency was 16.9 µM (active). `CN(C)c1ccc(N)cc1`: the Potency is 42.6 µM (active). Same read-out and setting: the same measure for `CCN1CCC2(CC1)COc1cc3c(cc12)N(C(=O)c1ccc(-c2ccc(-c4nnc(C)o4)cc2C)cc1)CC3`: 3.59 µM (active). For `c1ccc(N=NNc2ccccc2)cc1`, the “activity change, negative = cytotoxicity” value is -11.8% (inactive). On the same count and under the same terms, to `CC(C)Br` belongs -23.8% (inactive). Still for that read-out and setting: the same measure for `COC(=O)N(OC)c1ccccc1COc1ccn(-c2ccc(Cl)cc2)n1`: -0.612% (inactive).

A further experiment is described as follows: qHTS assay to identify small molecule antagonists of the retinoid acid receptor (RAR) signaling pathway - cell viability counter screen (AID 1159551). Also: nearly all actives have a fitted effect of over 35% in size. Particulars: C3RL4 cells viability, ATP luminescence (CellTiter-Glo), 6 h; series mostly up to 92.4 µM; activity change, negative = cytotoxicity: at the top concentration. In outline: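 Cytotoxicity counter screen: ATP content quantified by CellTiter-Glo luminescence in C3RL4 cells treated 6 hr at 37 C with compound and retinol (1 uM final). Cells plated at 1,000/well and cultured overnight before dosing.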
Turning to `O=c1[nH]c(Cl)c(Cl)cc1Cl`, the “activity change, negative = cytotoxicity” value is 2.05% (inactive).

Regarding `Cc1c([N+](=O)[O-])cc2c(c1[N+](=O)[O-])C(C)(C)CC2(C)C`, the “activity change, negative = cytotoxicity” value was -2.65% (inactive). Still for that read-out and setting: the same measure for `C=CCOC(=O)c1ccccc1N`: -4.93% (inactive); for `Brc1ccc(Oc2ccc(Br)cc2Br)c(Br)c1`: 1.12% (inactive); for `CCC(OC(C)=O)C(CC(C)NC)(c1ccccc1)c1ccccc1` (centres undefined): -7.19% (inactive). The same measure, in the same setting: the same measure for `N#Cc1c2ccccc2cc2ccccc12`: -2.89% (inactive); for `CCC[CH2][Sn]([CH2]CCC)([O]C(C)=O)[O]C(C)=O`: -4.28% (inactive); for `O.O.O.O=C([O-])[C@H]([O-])[C@@H]([O-])C(=O)[O-].O=C([O-])[C@H]([O-])[C@@H]([O-])C(=O)[O-].[K+].[K+].[Sb+3].[Sb+3]`: -0.95% (inactive). The same measure, in the same setting: to `CC(C)(C)c1ccc(OP(=O)(Oc2ccccc2)Oc2ccccc2)cc1` belongs -0.788% (inactive); to `CSC(=O)c1c(C(F)F)nc(C(F)(F)F)c(C(=O)SC)c1CC(C)C`, -1.02% (inactive); to `O=S(=O)(NS(=O)(=O)C(F)(F)F)C(F)(F)F`, 0.451% (inactive).

In the case of `CN1CCc2cc(Cl)c(O)cc2[C@H]2c3ccccc3CC[C@@H]21`, the “activity change, negative = cytotoxicity” value was 4.56% [at 42.5 µM] (inactive). Still for that read-out and setting: the same measure for `CCCCCCCc1ccc(O)cc1`: -9.57% (inactive); for `ClC1=C(Cl)[C@]2(Cl)[C@@H]3[C@H]4C[C@H]([C@@H]5O[C@H]45)[C@@H]3[C@@]1(Cl)C2(Cl)Cl`: -5.75% (inactive).

As to `[Cl-].[Cl-].[Cl-].[Yb+3]`, the “activity change, negative = cytotoxicity” value was -4.48% (inactive). Still for that read-out and setting: to `Cc1c([N+](=O)[O-])c(C)c([N+](=O)[O-])c(C(C)(C)C)c1[N+](=O)[O-]` belongs -3.4% (inactive); to `NC1CCC(CC2CCC(N)CC2)CC1` (centres undefined), 2.63% (inactive). Still for that read-out and setting: the same measure for `c1ccc(Nc2ccc(Nc3ccccc3)cc2)cc1`: 1.61% (inactive).

Turning to `CCOP(=S)(NC(C)C)Oc1ccccc1C(=O)OC(C)C` (centres undefined), the “activity change, negative = cytotoxicity” value was -5.97% (inactive).

Turning to `CCC(C)Nc1c([N+](=O)[O-])cc(C(C)(C)C)cc1[N+](=O)[O-]` (centres undefined), the “activity change, negative = cytotoxicity” value is -2.89% (inactive).

For the compound `Cc1ccccc1OP(=O)(Oc1ccccc1C)Oc1ccccc1C`, the “activity change, negative = cytotoxicity” value is -2.06% (inactive).

With `CCOP(=O)(OCC)Oc1nc(Cl)c(Cl)cc1Cl`, the “activity change, negative = cytotoxicity” value was -0.597% (inactive).

Regarding `c1ccc2nc(N3CCNCC3)ccc2c1`, the “activity change, negative = cytotoxicity” value is -1.13% [at 42.5 µM] (inactive). Still for that read-out and setting: the same measure for `CCO/N=C(\CC)C1=C(O)CC(c2c(C)cc(C)cc2C)CC1=O` (centres undefined): 0.714% (inactive); for `N#CC(C#N)=NNc1cccc(Cl)c1`: -8.31% (inactive). In the case of `CCOP(=S)(OCC)Oc1cc(C)nc(N(CC)CC)n1`, the “activity change, negative = cytotoxicity” value was -1.18% (inactive).

In the case of `CCCCCCC[CH2][Sn]([Cl])([Cl])[CH2]CCCCCCC`, the “activity change, negative = cytotoxicity” value was -0.598% (inactive).

On to `O=[N+]([O-])[O-].[Tl+]`, for which the “activity change, negative = cytotoxicity” value was -0.496% (inactive).

Turning to `O=C(NC(=O)c1c(F)cccc1F)Nc1ccc(Oc2ccc(C(F)(F)F)cc2Cl)cc1F`, the “activity change, negative = cytotoxicity” value was -0.06% (inactive). For `C#CCC1=C(C)C(OC(=O)C2C(C=C(C)C)C2(C)C)CC1=O` (centres undefined), the “activity change, negative = cytotoxicity” value was -1.76% (inactive).

As to `CCCCC/C=C\C/C=C\C/C=C\C/C=C\CCCC(=O)NCC(=O)O`, the “activity change, negative = cytotoxicity” value was -6.91% [at 42.5 µM] (inactive). Same read-out and setting: the same measure for `CC1=C2C[C@H]3[C@@H](CC=C4C[C@@H](O)CC[C@@]43C)[C@@H]2CC[C@]12O[C@@H]1C[C@H](C)CN[C@H]1[C@H]2C`: -1.73% [at 42.5 µM] (inactive).

For the origin of these results see PubChem BioAssay (Tox21).
